Only some compounds are listed: those with a hit (about 0.31% of all), similar ones and a draw of the others.
TRPML1 agonist = activates the human TRPML1 channel | Q9GZU1 | activation, % (concentration not given with the values) | TRPML1-expressing cells, Ca2+ dye fluorescence, FDSS | 410,000 compounds, 0.12% hits; in the data active = activation above about 50%; inconclusive = mostly about 30% to 49%; note: 0% is about no effect
Target sequence (Q9GZU1 whole entry, looked up): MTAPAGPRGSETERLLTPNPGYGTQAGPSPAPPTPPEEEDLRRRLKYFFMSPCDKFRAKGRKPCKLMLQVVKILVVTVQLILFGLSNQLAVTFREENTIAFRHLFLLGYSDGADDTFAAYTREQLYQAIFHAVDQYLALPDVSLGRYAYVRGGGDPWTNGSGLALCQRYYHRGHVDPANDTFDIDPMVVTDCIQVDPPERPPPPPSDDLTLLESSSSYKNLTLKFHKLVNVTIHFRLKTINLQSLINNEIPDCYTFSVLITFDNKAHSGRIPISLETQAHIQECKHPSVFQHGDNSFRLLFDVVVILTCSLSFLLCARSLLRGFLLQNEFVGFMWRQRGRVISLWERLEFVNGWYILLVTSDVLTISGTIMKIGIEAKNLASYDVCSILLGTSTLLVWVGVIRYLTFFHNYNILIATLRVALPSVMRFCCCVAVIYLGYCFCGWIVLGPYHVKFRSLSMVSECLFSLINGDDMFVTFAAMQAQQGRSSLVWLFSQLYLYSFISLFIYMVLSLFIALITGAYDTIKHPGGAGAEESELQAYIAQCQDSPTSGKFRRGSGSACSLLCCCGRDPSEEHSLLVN
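Tet-induced TRPML1-DL cells, 1,500 per well, cultured overnight, were loaded with a no-wash Ca2+ dye for 45–90 min. Calcium fluorescence was recorded on the FDSS for 110 s after compound addition, before the EC80 agonist (4 uM 54-4) was added.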
TRPV1 agonist = activates the human vanilloid receptor TRPV1; activation, % at 8.33 µM; 320,000 compounds, 0.19% hits; TRPV1-expressing cells, Fluo-8 calcium influx, agonist mode; in the data active = activation above about 80%; inconclusive = between about 30% and that limit; note: 0% is about no effect
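Cells expressing TRPV1 were dye-loaded with Fluo-8 and read kinetically: 10 s baseline, 3 min after compound (agonist portion), then 2 min after EC20 capsaicin (allosteric enhancer portion). Calcium-bound dye fluorescence at 480/520 nm.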
TRPV1 PAM = human TRPV1 potentiation | 320,000 compounds, 0.02% hits | potentiation, % at 8.33 µM | TRPV1-expressing cells, Fluo-8 calcium influx, capsaicin EC20 potentiation | Q8NER1; in the data active = potentiation above about 80%; inconclusive = between about 30% and that limit; note: 0% is about no effect
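Fluo-8 calcium influx in TRPV1-expressing cells, kinetic read (ex 480/em 520 nm). Compound added and read 3 min for agonist activity, followed by capsaicin at EC20 final and 2 min further read for enhancement.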
TRPML1 blocker = human mucolipin-1 channel inhibition; Q9GZU1; TRPML1-inducible cells, Ca2+ dye fluorescence, FDSS; hits give low values; inhibition of EC80 agonist-evoked calcium signal; activity change, negative = inhibition, % (test concentration not listed); 390,000 compounds, 0.02% hits; AID 624415; in the data active = activity change below about -50%; inconclusive = between about -30% and that limit;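 note: stimulus is agonist 54-4 at its EC80 concentration; % is set by controls: 0 for no effect and ±100 for the full control effect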
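Calcium fluorescence in TRPML1-DL cells induced overnight with Tet: a 110 s read after compound pin addition, then a 110 s antagonist read after challenge with 54-4 at 4 uM final (EC80).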
An asterisk follows results filed as active; ? = inconclusive; nt = not tested or not shown.

SMILES	TRPML1 agonist	TRPV1 agonist	TRPV1 PAM	TRPML1 blocker
c1ccc(-c2csc(N3CCN(c4ccccn4)CC3)n2)cc1	0.0	100.7*	-4.5	3.9
CCC1CCCCN1C(=O)CSc1n[nH]c(-c2ccccc2)n1 (centres undefined)	-0.1	nt	nt	-7.3
CN(c1ccccc1)S(=O)(=O)c1cccc(NC(=O)Cn2cnc3ccccc3c2=O)c1	1.6	-8.0	81.8*	9.1
N#C/C(=C/c1ccc(N2CCCCC2)o1)C(=O)Nc1ccc2ccccc2c1	51.1*	?	9.3	1.2
CSCc1ccc(C(=O)N2CCCC(Nc3ccc4c(c3)OCCO4)C2)o1 (centres undefined)	-1.1	91.5*	-5.6	-28.7
CC(Oc1ccccc1)C(=O)OCc1cc(=O)n2nc(C(C)C)sc2n1 (centres undefined)	-1.2	nt	nt	-21.0
CC[N+](C)(C)c1ccc(/C=C/c2ccnc3ccccc23)cc1	-0.4	nt	nt	nt
CC(C)Oc1ccc(CNC(=O)CCCN2C(=O)c3cccnc3Oc3ccc(Cl)cc32)cc1	2.9	nt	nt	-15.6
CCCCNc1ccc2c3c(cccc13)C(=O)N(CCCC)C2=O	109.8*	92.2*	-5.0	-22.3
CCOc1ccc(NC(=O)C(Cc2ccccc2)N2C(=O)c3cccc4cccc(c34)C2=O)cc1 (centres undefined)	61.3*	-5.9	8.2	-5.1
Cc1cc(=O)oc2c3c(cc(OCC(=O)NCc4ccncc4)c12)OC(C)(C)CC3	0.2	?	-26.8	14.0
N/C(=N\OC(=O)C12CC3CC(CC(C3)C1)C2)c1ccncc1	60.7*	29.1	-7.4	11.6
COc1ccc(C(=O)N(C)C2CCCN(Cc3ccccc3F)C2)cc1OC (centres undefined)	-0.8	-3.0	81.9*	4.3
Cc1cccc(C(=O)Nc2nnc(-c3ccc(C(C)(C)C)cc3)s2)c1	-0.8	-1.0	3.5	10.4
CCOc1ccccc1CNC(=O)C1CCCN(c2ncnc3c2nc2n3CCCCC2)C1 (centres undefined)	1.3	22.5	-10.3	1.5
O=c1cc(N2CCCCC2)c(-c2ccccc2)nn1Cc1ccccc1	2.7	81.0*	2.1	-8.0
O=C(/C=C\c1cn(-c2ccccc2)nc1-c1ccc2c(c1)OCCO2)N1CCOCC1	1.8	115.0*	-13.8	-19.2
CN(C)c1ccc(/C=C/c2ncnc3ccccc23)cc1	82.2*	nt	nt	nt
CCN(CC)c1ccc(C(=O)NNC(=O)CCl)cc1	0.0	-9.2	123.5*	26.8
COc1cc(/C=C2/SC(=S)N(Cc3ccccc3)C2=O)cc(Cl)c1O	64.7*	?	-4.9	-3.0
COc1cccc(NC(=O)c2ccc3c(c2)CCCC3)c1	0.2	?	-1.9	5.4
CN1CCC/C1=C/C=C1\SC(=S)NC1=O	58.1*	29.5	-2.8	-17.6
Cc1nn(-c2ccc(C(=O)NCC(c3ccco3)N3CCCC3)cc2)c(C)c1Cl (centres undefined)	0.0	1.6	-4.7	0.1
COc1ccc(-c2nnc(SCC(=O)Oc3c(C)cccc3C)o2)cc1OC	0.4	nt	nt	-4.8
CCCOc1cccc(OCCSc2nc(C)cc(=O)[nH]2)c1	2.4	81.6*	-3.2	44.3
SMILES	TRPML1 agonist	TRPV1 agonist	TRPV1 PAM	TRPML1 blocker
COc1ccc(NC(=O)C(c2ccccc2)c2ccccc2)c(OC)c1	0.0	nt	nt	-1.7
CC1=C(C(=O)Nc2cc(Cl)ccc2C)C(c2sccc2C)n2ncnc2N1 (centres undefined)	1.4	nt	nt	0.8
Cc1cccc(NC(=O)N2CCC(n3nnc4cc(C)ccc43)CC2)c1	1.3	?	-11.4	-3.0
CC(=O)c1cccc(NC(=O)NC2CCCc3ccccc32)c1 (centres undefined)	0.7	82.6*	3.6	-3.3
CC(C)CCNC(=O)c1c[nH]c2ccc(S(=O)(=O)N3CCOCC3)cc2c1=O	-0.6	82.2*	-2.3	11.3
O=C(NCc1ccccn1)C(=O)NCc1ccccn1	-0.7	-14.7	96.7*	2.1
CCN(CC)CCN(CC)c1ccc(/C=C/c2ccnc3ccccc23)cc1	4.2	nt	nt	nt
Cc1cccc(C(=O)NNC(=S)NC(=O)c2ccccc2)c1	69.9*	nt	nt	5.7
O=C(N1CCN(c2ncccn2)CC1)C12CC3CC(CC(C3)C1)C2	-0.7	nt	nt	-8.9
Cc1ccc(C(=O)NNC(=S)NC(=O)c2ccc(Cl)cc2Cl)cc1	72.4*	20.9	-18.6	3.8
Cc1cn([C@H]2C[C@H](O)[C@@H](/C=C/C(=O)NCCc3ccc(S(N)(=O)=O)cc3)O2)c(=O)[nH]c1=O	0.9	nt	nt	-11.1
Cc1ccc(NC(=O)c2sc3nc(C)nc(N4CCN(c5ccccn5)CC4)c3c2C)c(C)c1	?	9.3	-10.6	-18.7
Cc1cc(=O)[nH]c(SCCCOc2ccc(F)cc2)n1	2.5	1.9	-4.0	-13.3
O=C(CCSCc1ccc(Cl)cc1)NCc1cccnc1	-0.2	80.5*	-3.2	3.4
CC(=O)c1cccc(NC(=O)c2ccc(OC3CSC3)cc2)c1	-0.8	112.7*	-5.8	-3.4
O=C(Nc1cccnc1)c1ccc(-c2ccccc2)cc1	0.3	87.5*	-2.4	4.9
COc1ccccc1NC(=S)N(Cc1ccccc1)Cc1ccccn1	-2.1	22.5	-8.7	12.1
COCCCNC(=O)c1c[nH]c2ccc(S(=O)(=O)N3CCC(C)CC3)cc2c1=O	1.2	14.8	-1.4	8.2
CCOc1ccc(CCNC(=O)c2ccc(CS(=O)(=O)Cc3ccccc3Cl)o2)cc1OCC	3.1	nt	nt	12.4
N#C/C(=C\c1ccc(N2CCOCC2)o1)C(=O)Nc1ccc(O)cc1	17.0	-0.4	7.1	11.7
O=C(Nc1nc(-c2ccccc2)cs1)c1ccc(Br)o1	0.1	88.2*	-9.8	-0.8
N#C/C(=C/c1ccc(-c2ccc(S(N)(=O)=O)cc2)o1)c1nc2ccccc2s1	64.5*	22.3	-2.1	3.3
COc1ccc(N=Cc2sc(O)c3ccccc23)cc1	84.4*	2.1	-0.3	-29.3
CC(C)(C)C(=O)NC(=S)NNC(=O)c1ccc(-c2ccccc2)cc1	80.0*	?	-21.0	3.8
Cc1nn(C)c(C)c1N1C(=O)c2cccc3c(N)ccc(c23)C1=O	94.0*	93.5*	-16.4	-10.9
SMILES	TRPML1 agonist	TRPV1 agonist	TRPV1 PAM	TRPML1 blocker
O=C(NCc1cccnc1)c1ccc(-c2cc(Cl)ccc2Cl)o1	1.5	?	-10.9	-4.6
Cc1ccc(NC(=O)c2ccc(S(=O)(=O)N3CCCC3)cc2)nc1	-0.5	86.4*	5.2	-0.2
Cn1nc(-c2ccccc2)c(N2CCCCC2)cc1=O	2.3	?	-19.5	25.5
O=C(NNC(=O)c1csc(-c2ccccc2)n1)c1ccccc1	-0.4	nt	nt	12.6
COc1ccc(C(=O)NC(=S)NNC(=O)c2cccc(C)c2)cc1	19.4	nt	nt	3.8
Cc1c(Cl)cccc1NS(=O)(=O)c1cccc2nsnc12	-1.5	4.7	-0.9	-19.2

High-throughput results (PubChem)
